# HTT aggregate = inhibitors of mutant huntingtin aggregate formation in PC12 cells. Potency, µM (series often up to 46.1 µM), without a hit: top-dose activity change, negative = inhibition, hits mostly inhibitors. 1.1% of 220,000 active. PC12 HttQ103-GFP aggregates, Acumen cytometry, 40 h. AID 1688; note: % is set by controls: 0 for no effect and ±100 for the full control effect; nearly all actives have a fitted effect of over 60% in size
#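 Inducible Q103 Huntingtin exon 1–GFP PC12 line, 1500 cells/well in phenol red free DMEM with 5% equine and 5% calf serum. Tebufenozide 100 nM induced expression; compounds titrated; aggregates quantified by cytometry.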
# HTT ATP protect = Huntington cell model cytoprotection by ATP luminescence; PC12 HTT-Q103 induced, cytoprotection, ATP luminescence, 40 h; 0.14% of 230,000 active; Potency, µM (highest dose often 56.4 µM), for inactives: cytoprotection (ATP increase), most hits filed as activators; note: % of control where 0% means no effect; nearly all actives have a fitted effect of over 45% in size
#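 Compounds were screened for protection of PC12 cells against cell death after tebufenozide induction (100 nM final) of mutant Huntingtin exon 1 (Q103) fused to GFP.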
# PINK1 expr mod = PINK1 expression modulation. 0.2% of 410,000 active. Potency, µM (highest dose often 76.6 µM), for inactives: top-dose activation (PINK1 increase), actives largely listed as activators. PINK1 immunofluorescence, high-content cytometry, 24 h. AID 624263; active = well fitted activation curve with a large enough effect; inconclusive = small, poorly fitted or top-dose-only effect; cell line not stated here; note: % of control where 0% means no effect; nearly all actives have a fitted effect of over 65% in size
#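 PINK1 protein, normally rapidly degraded, was detected by immunofluorescence after 24 hour compound treatment of a stable cell line. Titration data (5 concentrations) came from laser-scanning cytometry, with CCCP-treated wells as controls.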
# TSG101-PTAP inh = blocks PTAP/TSG101 interaction to inhibit HIV-1 budding; 340,000 tested, under 10 active; Fluorescence polarization, FITC-PTAP peptide / Tsg101 binding; Q99816; Potency, µM (doses to about 115 µM), for the others: top-dose activity change, negative = inhibition, most hits filed as inhibitors; active = well fitted inhibition curve with a large enough effect in the main read-out, with a control signal flat, not every such curve was filed as active; inconclusive = small, poorly fitted or top-dose-only effect, or effect the other way, or a change in a side signal; inactive = no such curve, though single readings can be large or run the other way; note: % of control where 0% means no effect
# Target sequence (Q99816 whole entry, looked up): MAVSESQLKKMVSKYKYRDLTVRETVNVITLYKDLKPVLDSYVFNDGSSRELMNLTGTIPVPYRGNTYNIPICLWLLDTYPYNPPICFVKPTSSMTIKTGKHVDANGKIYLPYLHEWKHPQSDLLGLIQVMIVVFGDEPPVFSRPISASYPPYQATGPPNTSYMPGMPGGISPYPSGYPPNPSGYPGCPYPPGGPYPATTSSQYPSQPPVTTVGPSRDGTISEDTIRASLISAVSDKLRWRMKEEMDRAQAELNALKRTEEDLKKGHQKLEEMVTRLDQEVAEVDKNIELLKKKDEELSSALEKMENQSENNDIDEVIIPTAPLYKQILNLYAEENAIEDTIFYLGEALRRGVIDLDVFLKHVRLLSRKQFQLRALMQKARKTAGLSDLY
#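 Fluorescence anisotropy tracks displacement of a FITC-tagged PTAP peptide (50 nM) from the Tsg101 binding domain (10 uM), following a 20 min room-temperature incubation at pH 7.5.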
# Epigenetic derep = regulators of epigenetic silencing causing reporter derepression in mouse cells; murine LDR cells, GFP reporter derepression, 30 h; Potency, µM (series often up to 53.9 µM), without a hit: top-dose GFP activation, usual class: activators; 0.2% of 280,000 active; note: % of control where 0% means no effect; nearly all actives have a fitted effect of over 60% in size
#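 Derepression of a silenced CMV-GFP reporter in murine LDR cells is scored by enumerating GFP-positive cells with a laser-scanning microplate cytometer after 30 hours of treatment at 37 C.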
# Anesthetic bind = binds horse apoferritin like a general anesthetic. P02791. apoferritin/1-aminoanthracene competitive binding, fluorescence. Potency, µM (doses to about 77.5 µM), without a hit: at the highest dose activity change, negative = displacement, actives largely listed as inhibitors. 0.074% of 350,000 active; note: % is set by controls: 0 for no effect and ±100 for the full control effect; nearly all actives have a fitted effect of over 20% in size
# Target sequence (P02791 2-175 limits assumed): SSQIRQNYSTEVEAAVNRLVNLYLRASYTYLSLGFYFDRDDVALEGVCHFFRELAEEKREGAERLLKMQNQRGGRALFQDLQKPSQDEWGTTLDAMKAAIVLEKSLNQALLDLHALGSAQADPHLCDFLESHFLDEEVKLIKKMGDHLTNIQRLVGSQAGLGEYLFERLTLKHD
#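 Concentration-response curves derived by four-parameter Hill fitting of normalized fluorescence, where compounds displaced 1-AMA from 10 uM horse apoferritin following a brief 10 min room-temperature incubation; propofol titration acted as positive control.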
# * hit, by the source's call; u = inconclusive; x = no result shown; [ ] = another dose, or the depositor's remark. Only a selection was taken, and hits are over-represented in it overall. Unless noted, calls come from the whole dose curve; as a rule, active = well fitted curve in the direction sought with a large enough effect; inconclusive = small, poorly fitted or top-dose-only effect, or another doubt; inactive = no such curve, though single readings can be large; an effect the other way counts as inactive or inconclusive. Potency is the fitted concentration of half-maximal effect.
SMILES,HTT aggregate,HTT ATP protect,PINK1 expr mod,TSG101-PTAP inh,Epigenetic derep,Anesthetic bind
COc1cc2nc(N3CCOCC3)nc(NC3CCN(C)CC3)c2cc1OC,x,x,0.1%,x,x,x
CCN1CCCC1CNC(=O)c1cnn(-c2ncc3c(n2)-c2ccc(OC)cc2CC3)c1C1CC1 (centres undefined),x,x,-0.3%,x,x,x
COc1cc(OC)c2nc(-c3cc4c(c(OC)c3)OCCN(Cc3cn(C)nc3C)C4)cc(C)c2c1,x,x,0.8%,x,x,x
C[n+]1ccc(/C=C/c2c[nH]c3ccc(F)cc23)cc1,x,x,15.8µM*,u,x,126.5%
Cc1cccc(NC(=S)N=Nc2c(O)[nH]c3ccccc23)c1,3.98µM*,x,11.2%,-5.8%,-6.2%,u
CCCCCCCC[n+]1c(C)n(-c2ccccc2)c2ccc(NC(C)=O)cc21,10µM*,-35.6%,12.0%,-0.6%,0.6%,-13.5%
CCn1c(-c2ccccc2F)nc2cc(NC(C)=O)cc(C(=O)N(C)Cc3ccccn3)c21,x,x,-0.4%,x,x,x
N#Cc1ccc(/C=C2\C=Cc3ccccc32)cc1,x,x,0.2%,x,x,x
O=C(Nc1c(Cl)cccc1Cl)c1cc(=O)n(Cc2ccccc2)c(=O)[nH]1,2.7%,13.1%[10 µM],10µM*,0.4%,-3.4%,-2.7%
CCN(C(=O)CSc1nc2cc(Cl)ccc2c(=O)n1CC(C)C)C1CCS(=O)(=O)C1 (centres undefined),x,x,9.5%,-1.2%,x,x
O=c1[nH]c(=O)n(Cc2ccco2)c2c1C(C(F)(F)F)(C(F)(F)F)N=C(c1ccc(F)cc1)N2,1.26µM*,-87.5%[10 µM],12.6µM*,-6.4%,6.2%,-12.0%
CC(C)(C)OC(=O)NCC(=O)Oc1cc2oc(=O)cc(-c3ccccc3)c2cc1Cl,3.98µM*,-19.9%[10 µM],0.2%,-2.1%,0.0%,337.8%
Cc1ccc(C(=O)N2c3ccccc3Sc3ccccc32)cc1,x,x,6.4%,x,x,x
CN(C)c1ccc(/C=C/c2c(F)cnc3ccccc23)cc1,x,x,7.5%,x,x,x
Cc1cnc(SCC2CCCO2)nc1C1CCCN(C(=O)c2ccc(S(N)(=O)=O)cc2)C1 (centres undefined),x,x,0.5%,x,x,x
Cc1cc(C)c(C(=O)COC(=O)c2cc([N+](=O)[O-])ccc2NCCO)cc1C,0.0141µM*,x,13.7%,-0.6%,1.2%,-26.7%
CS(=O)(=O)N(CC(=O)NCc1ccncc1)Cc1ccc(Cl)cc1,0.631µM*,-20.6%,-1.1%,0.3%,-1.1%,-1.1%
Cc1ccc(S(=O)(=O)N2CCN(c3ccnc4cc(Cl)ccc34)CC2)cc1,15.8µM*,-99.2%,0.8%,-5.6%,-3.1%,u
CCn1cc(C(=O)O)c(=O)c2cc(F)c(N3CCN(S(=O)(=O)c4ccc(NC(=O)OC)cc4)CC3)cc21,31.6µM*,-11.1%[10 µM],31.6µM*,-3.8%,-1.0%,-10.6%
Cc1ccc(NC(=O)CCCn2c(=O)c3cccn3c3cccnc32)cc1C,x,x,5.0%,x,7.5%,-14.3%
CCN(CC)c1ccc(C(=O)NCc2ccc3c(c2)CCN3C(=O)c2ccc(F)cc2)cc1,x,x,3.1%,x,1.1%,2.4%
Cc1cccn2c(=O)c(/C=C(\C#N)C(N)=O)c(Oc3ccccc3)nc12,17.7%[9.22 µM],8.1%[10 µM],2.0%,-3.1%,0.0%,45.1%
Cc1ccn2c(NCc3ccccc3)c(-c3cccc(SC4CCCCC4)c3)nc2c1,x,x,25.1µM*,3.5%,x,x
O=C(Cn1c2ccccc2c(=O)c2ccccc21)N/N=C/c1cc([N+](=O)[O-])ccc1N1CCCCCC1,u,-33.4%,u,2.1%,20µM*,-3.9%
O=C(O)/C=C/C(=O)c1ccc2c(c1)NC(=O)CO2,-4.3%,0.199µM*,3.6%,-1.0%,0.0%,-2.3%
SMILES,HTT aggregate,HTT ATP protect,PINK1 expr mod,TSG101-PTAP inh,Epigenetic derep,Anesthetic bind
CC(=O)N(Cc1ccc2c(c1)OCO2)Cc1cc2ccc(C)cc2nc1-c1cccc(C)c1,x,x,-0.3%,x,x,x
CC(C)(C)c1nc(Sc2ccc([N+](=O)[O-])cn2)n[nH]1,-10.9%[9.22 µM],11.1%[10 µM],-0.5%,0.5%,1.1%,1.1%
CC(C)CNC(=O)c1cc(-c2ccco2)on1,u,6.8%,7.1%[38.3 µM],-7.7%,-1.1%,-15.4%
CC(=O)Nc1cccc(/C(C)=N/NC(=O)c2ccc(Cl)cc2Cl)c1,x,x,0.7%,-3.5%,1.0%,-6.0%
COC(=O)C1CCN(Cc2ccc3c(c2)CN(C(=O)c2cc4cc(F)ccc4[nH]2)CCO3)CC1,x,x,-0.4%,x,x,x
Nc1cccc2c(=O)[nH]ccc12,x,x,x,x,x,3.7%
Cc1ccc(SCC(=O)N2c3ccccc3Sc3ccccc32)cc1,15.8µM*,-35.6%,1.7%,0.3%,-1.4%,86.2%
CN(Cc1ccon1)C(=O)c1cnn(-c2ncc3c(n2)-c2ccccc2CCC3)c1C1CC1,x,x,1.4%,x,x,x
COc1ccc(C(=O)C[n+]2cc(-c3ccc(OC)cc3)n3c2CCCC3)cc1,10µM*,2.8%[10 µM],2.0%,-0.3%,0.5%,-8.6%
N=c1n(Cc2ccc(Cl)cc2)c2ccccc2n1CC(O)COc1ccccc1 (centres undefined),14.1µM*,0.4%[10 µM],-2.7%,-5.3%,0.0%,-19.9%
CCSc1nnc(NC(=O)C(C)(C(F)(F)F)C(F)(F)F)s1,25.1µM*,-44.1%,25.1µM*,-6.2%,-1.0%,-13.2%
CC1=C(C(=O)OCc2ccc3c(c2)OCO3)C(c2ccc(Cl)cc2)NC(=O)N1 (centres undefined),1µM*,-3.0%,-1.9%[38.3 µM],-4.4%,0.8%,-19.2%
CC(NS(=O)(=O)c1ccc(Br)cc1)C(=O)NC1CCCCCC1 (centres undefined),x,x,1.9%,-0.7%,x,5.5%
Oc1ccc(N=Nc2n[nH]c(-c3ccc(Cl)cc3)n2)cc1,17.8µM*,-58.3%,-2.2%,-3.4%,-3.1%,u
Cc1ccc(N2C(=O)CC3(CC4C=CC3C4)C2=O)cc1 (centres undefined),-6.0%,13.1%,2.8%,-0.6%,-0.1%,7.94µM*
Cc1ccc(-n2ncc(Br)c(Br)c2=O)cc1,x,-97.3%[10 µM],1.0%,-8.7%,0.0%,-17.9%
O=C(Nc1nccs1)c1cc2c(s1)CCCCC2,12.6µM*,-69.2%[10 µM],0.4%,-1.7%,-0.2%,-17.9%
CCN(CC)c1ccc2cc(-c3nc4ccccc4[nH]3)c(=O)oc2c1,0.316µM*,-76.5%[10 µM],u,u,2.82µM*,51.4%
CCc1cnc2ccccc2c1/C=C/c1ccc(N(C)C)cc1,x,x,7.4%,x,x,x
COc1cc(=O)n2c(c1C(=O)NC(C)c1ccco1)CCN(Cc1cc3ccccc3o1)CC2 (centres undefined),x,x,-0.3%,x,x,x
Cc1ccc(NC2=C/C(=N/S(=O)(=O)c3cccs3)c3ccccc3C2=O)cc1C,u,x,17.2%,0.4%,0.0%,-10.3%
